The results in this text go back to PubChem BioAssay.

A short description of assay [1]: binders of probe aFSTL3 on microarray, primary screen, stem cell growth factor project, biochemical, small-molecule microarray, fluorescence 635/667 (AID 1064).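 Also: measures binding of the biotinylated anti-FSTL3 antibody to printed compounds.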 The note with it: higher = more signal.
A short description of assay [2]: binders from COS7 lysate, DM2A8 probe, primary screen, torsin A project, cell lysate, small-molecule microarray, fluorescence 635/667 (AID 1065). Conditions: higher = more signal, COS7 lysate expressing mutant human TOR1A.
A short description of assay [3]: binders of probe aFGF2 on microarray, primary screen, stem cell growth factor project, biochemical, small-molecule microarray, fluorescence 635/667 (AID 1067).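 Also: measures binding of biotinylated aFGF2 protein to printed compounds on slides; z-score merges feature fluorescence and signal-to-noise across triplicate slides.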 Conditions: higher = more signal.
Assay [4] can be described thus: binders of probe aFGF10 on microarray, primary screen, stem cell growth factor project, biochemical, small-molecule microarray, fluorescence 635/667 (AID 1071).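 Also: score merges 667 nm spot intensity and signal to noise from triplicate slides.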 The note with it: higher = more signal.
Assay [5] deals with Neurogenic locus notch homolog protein 2 (Homo sapiens) (UniProt Q04721). As to the kind of experiment: Notch2 binders on small-molecule microarrays, primary screen, biochemical, small-molecule microarray, 635 nm fluorescence, stem cell growth factors (AID 1073). The note with it: Notch2 binding, higher = more signal.
Neurogenic locus notch homolog protein 2 (Homo sapiens), sequence (Q04721 whole entry, looked up, canonical isoform): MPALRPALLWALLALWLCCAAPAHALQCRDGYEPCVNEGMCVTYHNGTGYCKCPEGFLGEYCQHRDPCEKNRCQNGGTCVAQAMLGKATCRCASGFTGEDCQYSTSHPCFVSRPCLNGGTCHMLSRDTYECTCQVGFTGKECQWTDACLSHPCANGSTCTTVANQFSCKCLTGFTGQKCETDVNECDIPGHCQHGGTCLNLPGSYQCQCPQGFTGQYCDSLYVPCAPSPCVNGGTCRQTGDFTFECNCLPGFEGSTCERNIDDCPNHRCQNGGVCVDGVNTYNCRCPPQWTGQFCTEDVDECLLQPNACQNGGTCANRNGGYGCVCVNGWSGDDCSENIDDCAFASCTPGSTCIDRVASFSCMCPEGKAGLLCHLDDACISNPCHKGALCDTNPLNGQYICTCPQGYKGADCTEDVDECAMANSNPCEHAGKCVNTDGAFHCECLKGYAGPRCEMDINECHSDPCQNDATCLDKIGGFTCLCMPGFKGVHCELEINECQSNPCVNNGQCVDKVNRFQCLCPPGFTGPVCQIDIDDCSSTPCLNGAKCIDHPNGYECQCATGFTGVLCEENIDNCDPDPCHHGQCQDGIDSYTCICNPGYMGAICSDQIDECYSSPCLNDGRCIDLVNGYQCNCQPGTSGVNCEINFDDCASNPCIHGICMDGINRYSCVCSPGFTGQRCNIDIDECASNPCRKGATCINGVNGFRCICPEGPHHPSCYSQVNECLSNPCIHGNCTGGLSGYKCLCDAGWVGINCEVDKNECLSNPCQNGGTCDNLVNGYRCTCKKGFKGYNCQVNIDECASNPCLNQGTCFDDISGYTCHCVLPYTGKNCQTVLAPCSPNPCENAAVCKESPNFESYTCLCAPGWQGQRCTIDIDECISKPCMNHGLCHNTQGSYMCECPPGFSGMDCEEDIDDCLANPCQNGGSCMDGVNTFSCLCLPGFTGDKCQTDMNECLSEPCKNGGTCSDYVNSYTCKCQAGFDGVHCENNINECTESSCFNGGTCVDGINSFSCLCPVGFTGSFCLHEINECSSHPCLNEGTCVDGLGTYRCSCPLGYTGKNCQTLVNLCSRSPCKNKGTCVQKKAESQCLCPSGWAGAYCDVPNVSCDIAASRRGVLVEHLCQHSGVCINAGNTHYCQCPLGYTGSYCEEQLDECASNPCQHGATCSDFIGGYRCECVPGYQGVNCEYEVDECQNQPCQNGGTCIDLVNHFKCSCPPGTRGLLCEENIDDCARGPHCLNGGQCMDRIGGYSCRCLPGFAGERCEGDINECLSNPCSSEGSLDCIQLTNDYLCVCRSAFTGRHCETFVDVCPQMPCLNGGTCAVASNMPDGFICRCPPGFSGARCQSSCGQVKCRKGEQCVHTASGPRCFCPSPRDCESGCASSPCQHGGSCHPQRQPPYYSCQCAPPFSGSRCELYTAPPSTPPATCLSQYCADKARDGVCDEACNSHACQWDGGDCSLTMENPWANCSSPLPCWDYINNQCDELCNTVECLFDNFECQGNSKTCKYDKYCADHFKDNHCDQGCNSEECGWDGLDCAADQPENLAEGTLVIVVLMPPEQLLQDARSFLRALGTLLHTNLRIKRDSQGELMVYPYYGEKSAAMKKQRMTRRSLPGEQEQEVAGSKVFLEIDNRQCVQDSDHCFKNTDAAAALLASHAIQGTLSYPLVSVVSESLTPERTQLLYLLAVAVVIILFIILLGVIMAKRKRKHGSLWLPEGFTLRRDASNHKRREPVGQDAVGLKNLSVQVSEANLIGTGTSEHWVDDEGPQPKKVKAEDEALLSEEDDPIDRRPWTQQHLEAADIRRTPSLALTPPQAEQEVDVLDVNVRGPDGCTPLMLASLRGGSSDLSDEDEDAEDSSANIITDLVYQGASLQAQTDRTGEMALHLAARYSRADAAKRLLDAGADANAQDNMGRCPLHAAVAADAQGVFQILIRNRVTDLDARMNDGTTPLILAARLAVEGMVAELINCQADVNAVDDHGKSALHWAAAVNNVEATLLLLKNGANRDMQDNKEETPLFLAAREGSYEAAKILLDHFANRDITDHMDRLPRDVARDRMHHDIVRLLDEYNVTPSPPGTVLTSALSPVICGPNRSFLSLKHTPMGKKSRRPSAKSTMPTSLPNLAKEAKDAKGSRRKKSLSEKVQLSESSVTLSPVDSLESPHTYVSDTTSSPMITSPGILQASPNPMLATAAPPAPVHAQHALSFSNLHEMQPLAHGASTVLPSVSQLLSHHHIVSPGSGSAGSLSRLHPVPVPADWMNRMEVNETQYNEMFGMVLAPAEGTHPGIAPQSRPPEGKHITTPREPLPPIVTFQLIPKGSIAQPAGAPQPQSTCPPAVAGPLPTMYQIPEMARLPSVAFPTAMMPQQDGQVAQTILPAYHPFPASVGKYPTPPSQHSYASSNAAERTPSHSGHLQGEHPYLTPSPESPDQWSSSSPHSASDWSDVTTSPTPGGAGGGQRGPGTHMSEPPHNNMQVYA
Assay [6] concerns the target Pro-neuregulin-1, membrane-bound isoform (Homo sapiens) (UniProt Q02297). As to the kind of experiment: NRG1 binders on small-molecule microarrays, primary screen, psychiatric disease protein project, biochemical, small-molecule microarray, fluorescence 635/667 (AID 1075).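 Also: score combines 667 nm spot fluorescence with signal to noise.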 Conditions: NRG1 binding, 635 nm fluorescence, higher = more signal.
Assay [7] concerns Neuregulin-1 EGF-like domain. Nature of the assay: binders of neuregulin-1 EGF-like domain, primary screen, biochemical, small-molecule microarray, 635 nm fluorescence (AID 1081).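 Also: binding of the protein to compounds printed on small-molecule microarray slides.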 Conditions: small-molecule microarray binding, higher = more signal.
Assay [8] can be described thus: FRG1 promoter luciferase signal modulators, primary screen, FRG1 inhibition for FSHD, cell-based, C2C12 myotubes, firefly/Renilla luciferase, luminescence (AID 1084). The note with it: higher = more signal, called active from +8 up or from −8 down.
Assay [9] can be described thus: binders of probe aFST on microarray, primary screen, stem cell growth factor project, biochemical, small-molecule microarray, fluorescence 635/667 (AID 1086).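 Also: score merges 667 nm fluorescence with signal-to-noise of each printed compound spot.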 The note with it: higher = more signal.
Assay [10] in a line: binders of probe aHhip on microarray, primary screen, stem cell growth factor project, biochemical, small-molecule microarray, fluorescence 635/667 (AID 1087).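 Also: score merges spot fluorescence at 667nm with spot signal to noise ratio.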 Conditions: higher = more signal.

Calls of active or inactive are those of the source.

Pro-neuregulin-1, membrane-bound isoform (Homo sapiens), sequence (Q02297 whole entry, looked up, the tested form may be a part, canonical isoform): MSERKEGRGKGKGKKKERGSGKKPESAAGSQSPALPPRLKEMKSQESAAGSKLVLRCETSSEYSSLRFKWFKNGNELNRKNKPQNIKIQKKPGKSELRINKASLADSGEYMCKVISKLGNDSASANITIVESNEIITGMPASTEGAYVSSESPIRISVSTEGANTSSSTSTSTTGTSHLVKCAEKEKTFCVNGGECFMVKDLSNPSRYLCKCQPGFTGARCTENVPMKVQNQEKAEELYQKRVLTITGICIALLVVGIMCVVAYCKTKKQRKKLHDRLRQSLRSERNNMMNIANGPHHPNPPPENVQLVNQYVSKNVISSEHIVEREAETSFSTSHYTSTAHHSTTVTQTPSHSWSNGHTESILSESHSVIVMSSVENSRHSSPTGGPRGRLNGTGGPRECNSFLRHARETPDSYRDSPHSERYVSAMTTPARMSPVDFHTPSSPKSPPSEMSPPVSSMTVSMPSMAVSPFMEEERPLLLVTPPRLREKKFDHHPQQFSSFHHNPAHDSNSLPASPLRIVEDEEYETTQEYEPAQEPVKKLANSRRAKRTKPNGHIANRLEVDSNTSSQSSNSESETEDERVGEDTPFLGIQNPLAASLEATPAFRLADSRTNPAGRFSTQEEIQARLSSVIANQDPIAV

Take `CCOC(=O)C1=C[C@@H](c2ccccc2)N(S(=O)(=O)c2ccc(C)cc2)[C@H]1c1cccc(Cl)c1`: the composite z-score in [1] worked out at 0.266; in assay [2], 1.81; in [3], 0.085; in [4] it was 0.885; in assay [5] it was 1.58; in [6], 1.34. The composite z-score is 0.991 in assay [7], 1.02 in assay [9] and -0.0919 in assay [10]. In addition, the z-score in [8] was -2.98 (inactive).

On to `COCCOC(=O)N1C(=O)[C@@]2(c3cc(C#CC4=CCCCC4)ccc31)[C@H](c1ccc(O)cc1)N1[C@H](c3ccccc3)[C@H](c3ccccc3)OC(=O)[C@H]1[C@@H]2C(=O)Nc1nc2ccccc2s1`, for which the composite z-score was -0.177 in [1]; 0.441 in assay [2]; 0.0323 in assay [3]; 0.969 in [4]; 1.24 in assay [5]; 0.896 in [6]. Besides, the composite z-score came out at 1.23 in assay [7], 1.06 in assay [9] and 0.0972 in assay [10]. Besides, in [8], the z-score was 1.53 (inactive).

For `O=C(O)[C@H]1C[C@H]2C(=O)N3CCC[C@H]3C(=O)N2[C@H]1c1cccc(OCCO)c1`, the composite z-score in assay [1] is 0.376; in [2], 0.812; in assay [3], -0.0985; in assay [4] it was 0.178; in assay [5], -0.237; in [6] it was 0.337. The composite z-score in assay [7] is 1.25; in assay [9], -0.0791; in [10], 0.176. The z-score in assay [8] is 6.19 (inactive).

In the case of `CCC[C@@H]1C[C@@]1(CCC)[C@@H](NP(=O)(c1ccccc1)c1ccccc1)c1ccc(Cl)cc1`, the composite z-score in assay [1] is 0.337; in assay [2], -0.23; in assay [3] it was 0.0368; in assay [4], -0.387; in [5], -0.615; in assay [6] it was -0.23. Further, the composite z-score is -0.414 in assay [7], -0.223 in [9] and 0.982 in [10]. Moreover, the z-score in [8] was 1.8 (inactive).

On to `CO[C@H]1O[C@H](CO)[C@@H](OC(=O)Nc2ccc(Oc3ccccc3)cc2)[C@H](OC(=O)Nc2ccccc2-c2ccccc2)[C@@H]1OC(=O)Nc1ccccc1-c1ccccc1`, for which the composite z-score in assay [1] was 0.531; in assay [2] it was 1.21; in assay [3], 0.0325; in assay [4], 1.02; in assay [5], 1.57; in assay [6] it was 1.59. For the same compound, the composite z-score in assay [7] is 1.18; in assay [9] it was 1.03; in assay [10] it was -0.121. In addition, in assay [8], the z-score was 1.17 (inactive).

In the case of `CCOC(=O)C[C@H]1[C@H](OC(=O)c2ccccc2-c2ccccc2)[C@@H](NC(=O)CC(C)C)c2cc(OCCCO)ccc2N1C(=O)c1ccc2ccccc2n1`, the composite z-score in assay [1] is -0.469; in assay [2], 0.257; in [3], -0.0463; in [4] it was 0.414; in [5] it was 0.549; in [6], -0.121. Moreover, the figures for the composite z-score in [7], in [9] and in assay [10] were 0.324, 0.535 and 0.0274, respectively. In addition, the z-score in assay [8] was 0.0832 (inactive).

On to `CN(C)CCCCNC(=O)[C@H]1C[C@H]2C(=O)N3CCC[C@H]3C(=O)N2[C@H]1c1ccc(O)cc1`, for which the composite z-score was -1.12 in [1]; -1.77 in assay [2]; -0.284 in assay [3]; -1.1 in assay [4]; -1.3 in assay [5]; -1.06 in [6]. Also, the composite z-score was -0.239 in assay [7], 0.0253 in [9] and -0.389 in [10]. The z-score in assay [8] is 4.64 (inactive).

Consider `O=C1O[C@@H](c2ccccc2)[C@@H](c2ccccc2)N2[C@@H](c3ccc(O)cc3)[C@]3(C(=O)Nc4ccc(C#CCCO)cc43)[C@@H](C(=O)Nc3nc4ccccc4s3)[C@H]12`, for which the composite z-score was 0.0071 in assay [1]; 1.27 in assay [2]; -0.0721 in assay [3]; 0.987 in [4]; 0.37 in assay [5]; 1.45 in assay [6]. The results for the composite z-score in [7], in [9] and in assay [10] were 1.19, 0.158 and -0.236, respectively. Moreover, the z-score in [8] is 0.213 (inactive).

For the compound `O=C(O)[C@]1(Cc2ccccc2)N=C(c2ccc(OCCCO)cc2)O[C@@H]1c1ccccc1`, the composite z-score in assay [1] is 0.428; in assay [2], -1.31; in [3], -0.135; in assay [4], -0.321; in [5] it was 0.0148; in [6], 1.45. Also, the composite z-score in assay [7] is 0.847; in assay [9], 0.378; in assay [10], -0.164. Besides, the z-score in assay [8] is -0.737 (inactive).

`C=CCC(OC(C)=O)[C@@H]1[C@@H](N(Cc2cc3ccccc3o2)C(=O)Cc2ccc(F)cc2)c2cc(OCCCO)ccc2N1C(=O)c1ccc2ccccc2n1` (stereo not given in full): the composite z-score was -0.0583 in [1]; 0.337 in assay [2]; -0.0695 in assay [3]; 0.0991 in assay [4]; -0.0518 in [5]; -0.137 in [6]. The composite z-score is -0.275 in assay [7], 0.0407 in assay [9] and 0.0881 in [10]. In assay [8], the z-score was -0.591 (inactive).

For `CC(C)C(O)C1C=CC2C(=O)N(C)C(=O)C2N1N(c1ccccc1)c1ccccc1` (stereo not given), the composite z-score was 0.626 in assay [1]; -0.312 in assay [2]; -0.0613 in assay [3]; -0.577 in assay [4]; 0.461 in [5]; 0.371 in assay [6]. Further, the results for the composite z-score in assay [7], in [9] and in assay [10] were -0.142, 0.272 and 0.0139, respectively. In addition, the z-score in assay [8] was -0.165 (inactive).
